High-throughput results: PubChem BioAssay, National Center for Advancing Translational Sciences (NCATS)
Cycloheximide cs – affects cycloheximide protein synthesis inhibition readout, counter-screen | max response, % | AID 2314 | cell reporter, cycloheximide protein synthesis inhibition counterscreen | actives 12% (n = 300,000); in the data active = max response mostly above about 13%, no sharp cut-off; inactive = mostly below about 14%; note: read at 38.3 µM for the half of the compounds with a filed dose; 0% is about no effect
Pf growth 96h – P. falciparum growth inhibition at 96 hours. P. falciparum luciferase reporter growth, 96 h. Potency, µM (highest dose often 28.7 µM), for inactives: top-dose activity change, negative = inhibition, hits mostly inhibitors. actives 6.9% (n = 320,000). AID 504834; note: potency is the fitted concentration of half-maximal effect; % is set by controls: 0 for no effect and ±100 for the full control effect
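Plates of compound plus infected erythrocytes (2% hematocrit, 0.05% parasitemia final) incubate 96 hours, 37 C, 5% CO2. Detection reagent added; reduced luminescence from the parasites' luciferase reporter flags inhibition.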
Shiga toxin inh – blocks Shiga toxin action in Vero cells. actives 9.2% (n = 290,000). Vero cells, Shiga toxin protein synthesis inhibition reporter. inhibition, % at 38.7 µM. AID 2315; in the data active = inhibition mostly above about 28%, no sharp cut-off; inactive = mostly below about 43%; note: 0% is about no effect
Pf growth 48h – inhibits P. falciparum growth in the first generation, 48 h | P. falciparum luciferase growth in erythrocytes, 48 h | Potency, µM (doses to about 28.7 µM), without a hit: top-dose activity change, negative = inhibition, usual class: inhibitors | actives 5.9% (n = 310,000) | AID 504832; note: potency is the fitted concentration of half-maximal effect; % is set by controls: 0 for no effect and ±100 for the full control effect
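In quantitative HTS format, infected erythrocytes bearing luciferase-reporter parasites were treated for a single generation at 37 C. Luminescence after adding detection reagent served as the growth measure.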
* = called active by the depositor; [ ] = another dose, or the depositor's remark. Compounds with a hit are over-represented: about 21% of the library has one in this group of screens. Unless noted, calls come from the whole dose curve; as a rule, active = well fitted inhibition curve with a large enough effect; inconclusive = small, poorly fitted or top-dose-only effect, or another doubt; inactive = no such curve, though single readings can be large or run the other way.

Screening Cc1ccc(S(=O)(=O)N2CCC(C(N)=O)CC2)cc1[N+](=O)[O-] returned Cycloheximide cs -1, Pf growth 96h 108%, Shiga toxin inh 1 and Pf growth 48h 16%.
COCc1nnc(NC(=O)c2sc3ccccc3c2Cl)s1 was read as Cycloheximide cs 44*, Pf growth 96h inconclusive, Shiga toxin inh 91* and Pf growth 48h 66%.
`Cc1ccc(C2(c3noc(CN(C)Cc4cccnc4)n3)CCCC2)cc1` gave Cycloheximide cs -1, Pf growth 96h -11%, Shiga toxin inh 12 and Pf growth 48h inconclusive.
For Cc1ccccc1NC(=O)CCCSc1nc2ccccc2s1 the results were Cycloheximide cs 20, Pf growth 96h -17%, Shiga toxin inh 4 and Pf growth 48h 11%.
`Cc1cccc(C(=O)Nc2ccc(C(=O)N3CCCCC3C)cc2)c1` (stereo not given) gave Cycloheximide cs 24*, Pf growth 96h -15%, Shiga toxin inh 30 and Pf growth 48h inconclusive.
For COc1ccc(-n2c(SCc3cn4c(C)cccc4n3)nc3ccccc3c2=O)cc1OC the results were Cycloheximide cs -3, Pf growth 96h inconclusive, Shiga toxin inh -14 and Pf growth 48h 0%.
For CCSc1ncnc2c1sc1nc3c(cc12)COC(C)(C)C3 the results were Cycloheximide cs 19*, Pf growth 96h 0%, Shiga toxin inh 29 and Pf growth 48h 112%.
For CCN(C(=O)c1cc2cccc(OC)c2oc1=O)c1ccccc1 the results were Cycloheximide cs 53*, Pf growth 96h -26%, Shiga toxin inh 168* and Pf growth 48h -7%.
`COc1ncccc1-c1nnn(-c2ccc(C)cc2)n1` gave Cycloheximide cs 49*, Pf growth 96h 207%, Shiga toxin inh 131* and Pf growth 48h 170%.
O=c1[nH]c2ccc(S(=O)(=O)N3CCN(S(=O)(=O)c4ccc5c(c4)OCCO5)CC3)cc2[nH]c1=O was read as Cycloheximide cs -7 and Shiga toxin inh -4.
For CCOC(=O)c1[nH]c2ccccc2c1NC(=O)c1ccc(S(=O)(=O)N2CCCCC2)cc1 the results were Cycloheximide cs -5, Pf growth 96h 9.3µM*, Shiga toxin inh -11 and Pf growth 48h inconclusive.
For Cc1ccccc1C(=O)N1CCC(C(=O)OCc2nc(N)nc(Nc3ccccc3)n2)CC1 the results were Pf growth 96h 13µM* and Pf growth 48h inconclusive.
For COc1ccc(CCNC(=O)c2ccc(-c3ccc([N+](=O)[O-])cc3)o2)cc1OC the results were Cycloheximide cs 1, Pf growth 96h inconclusive, Shiga toxin inh 9 and Pf growth 48h -15%.
Screening CCCSc1nc2ccsc2c(=O)n1CC returned Cycloheximide cs 11, Pf growth 96h 42%, Shiga toxin inh 2 and Pf growth 48h 62%.
CC1CCc2c(sc(/N=C/c3ccco3)c2C(N)=O)C1 (stereo not given) was read as Cycloheximide cs 38*, Pf growth 96h 13%, Shiga toxin inh 74* and Pf growth 48h 92%.
For Cc1ccc(Cl)cc1NC(=O)C(=O)N/N=C/c1ccc2c(c1)OCO2 the results were Cycloheximide cs -3, Pf growth 96h inconclusive, Shiga toxin inh -11 and Pf growth 48h 6%.
For O=C(CCN1CCCCO1)N1CCCC(Nc2ccc(F)cc2)C1 (stereo not given) the results were Cycloheximide cs 0, Pf growth 96h 12µM*, Shiga toxin inh -5 and Pf growth 48h -15%.
For O=C(CCC(=O)N1CCOc2ccc(Cl)cc21)NCCCN1CCN(Cc2ccccc2)CC1 the results were Cycloheximide cs -1, Pf growth 96h 59%, Shiga toxin inh -5 and Pf growth 48h inconclusive.
For COc1ccc(N2CC(C(=O)NCCc3ccc(Cl)cc3)CC2=O)cc1 (stereo not given) the results were Cycloheximide cs -10, Pf growth 96h -17%, Shiga toxin inh -14 and Pf growth 48h 3%.
COc1ccc(NC(=O)c2cccc(F)c2)cc1Cl was read as Cycloheximide cs 20*, Pf growth 96h 216% and Shiga toxin inh 57*.
Screening CC(=O)CSc1cc(C)nc2c(-c3ccccc3)c(C)nn12 returned Cycloheximide cs -1, Pf growth 96h -27%, Shiga toxin inh -2 and Pf growth 48h 45%.
Screening CCc1cccc(NS(=O)(=O)c2ccc3c(c2)N(C)CCO3)c1 returned Cycloheximide cs 2, Pf growth 96h -20%, Shiga toxin inh -6 and Pf growth 48h -2%.
For COc1cc2c(cc1OC)-c1cc(Nc3ccccc3Br)nc(=O)n1CC2 the results were Cycloheximide cs 17*, Pf growth 96h inconclusive, Shiga toxin inh -1 and Pf growth 48h inconclusive.
